Reference: PubChem BioAssay (NCATS)
Inconclusive results are not listed. Calls of active or inactive are those of the source. Unless noted, the call rests on the fitted dose curve; in most records, active means well fitted curve in the direction sought with a large enough effect; inconclusive means small, poorly fitted or top-dose-only effect, or another doubt; inactive means no such curve, though single readings can be large; an effect the other way counts as inactive or inconclusive.

Experiments:
[1] = biological target: Endonuclease 4 (Escherichia coli (strain K12)) (UniProt P0A6C1); assay: Counterscreen for APE1 Inhibitors: qHTS Validation Assay for Inhibitors of Endonuclease IV (AID 1708); further: on the % scale 0 is the no-effect control and ±100 the full control effect
Outline: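 The reaction buffer contained 50 mM Tris-HCl pH 7.5, 50 mM NaCl, 2 mM MgCl2, 1 mM DTT and 0.01% Tween-20. Incision of a 50 nM fluorophore/quencher THF substrate by 2 nM enzyme was measured kinetically.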

[2] = qHTS for differential inhibitors of proliferation of Plasmodium falciparum line 7G8 (AID 1815);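 further: parasite growth measured after three days of incubation; plate controls were vehicle wells for no effect and reference inhibitor wells for full effect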
[3] = qHTS for differential inhibitors of proliferation of Plasmodium falciparum line 3D7 (AID 1876);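 further: parasite growth measured after three days of culture; 0% = vehicle wells and -100% = reference inhibitor wells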
[4] = qHTS for differential inhibitors of proliferation of Plasmodium falciparum line D10 (AID 1877);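 further: parasites grown with compound for 72 h before DNA staining; plate controls were vehicle wells for no effect and reference inhibitor wells for full effect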
[5] = qHTS for differential inhibitors of proliferation of Plasmodium falciparum line Dd2 (AID 1882); settings: Potency: Plasmodium falciparum Dd2 proliferation inhibition;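 further: series mostly up to about 29 µM; compound exposure of 72 h on infected erythrocytes; plate controls were DMSO vehicle for no effect and 0.29 µM artemisinin for full effect; nearly all actives have a fitted effect of over 65% in size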
Outline: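 RBC culture, 0.3% parasitemia / 2.5% Hct final; cpd added by pin tool in DMSO; 72 h, 37 C, 5% CO2; lysis buffer + SYBR Green I, o/n RT dark; FI 485/535; norm. to artemisinin 0.29 uM and DMSO.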

[6] = qHTS for differential inhibitors of proliferation of Plasmodium falciparum line HB3 (AID 1886); settings: Potency: Plasmodium falciparum HB3 proliferation inhibition;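 further: parasites grown with compound for 72 h before SYBR Green readout; plate controls were vehicle for no effect and reference inhibitor for full effect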
[7] = qHTS Assay for Modulators of Human Peripheral Myelin Protein 22 (PMP22) Expression/Activity (AID 1967; active means well fitted curve in the direction sought with a large enough effect in the signal ratio; the % refers to the signal ratio;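 further: 0% = untreated cells and 100% end not stated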)
Outline: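 Quantitative HTS in a mouse Schwann cell line expressing dual click beetle luciferases: Pmp22 promoter (green) and control EF-alpha promoter (red). After 24h treatment, corrected green/red signal ratio gave %Activity relative to untreated cells.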

[8] = biological target: ATP-dependent DNA helicase Q1 (Homo sapiens) (UniProt P46063); assay: qHTS Validation Assay for Inhibitors of RecQ-Like Dna Helicase 1 (RECQ1) (AID 2353);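 further: plate controls were DMSO vehicle for no effect and enzyme-free control for full effect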
Outline: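 RECQ1T1 50 nM; forked duplex (20 bp + 30-nt ss tails) 200 nM, ATP 2 mM final; pH 8.0, 2 mM MgCl2, 2.5 ug/ml poly(dI-dC); 15 min compound preincubation; discontinuous kinetic read over 2 h at RT.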

[9] = biological target: RecQ-like DNA helicase BLM (Homo sapiens) (UniProt P54132); assay: qHTS Validation Assay for Inhibitors of Bloom's syndrome helicase (BLM) (AID 2364);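 further: plate controls were DMSO vehicle for no effect and enzyme-free control for full effect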
Outline: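 Forked 20-bp duplex substrate (200 nM, TAMRA/BHQ-2) plus 2 mM ATP added after 15 min compound preincubation with 50 nM enzyme, pH 8.0, poly(dI-dC) 2.5 ug/ml. Strand separation followed by fluorescence (525/598 nm) over 2 h, normalized to enzyme-free and DMSO controls.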

[10] = Validation screen for small molecules that induce DNA re-replication in MCF 10A normal breast cells (AID 463097); further: 0% is about no effect; nearly all actives have a fitted effect of over 60% in size
Outline: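 DNA re-replication was detected as a rise in nuclei with elevated Hoechst fluorescence after a 48 hr compound exposure of MCF 10A cells at 37 C.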

[11] = Quantitative high throughput screen for delayed death inhibitors of the malarial parasite plastid, 48 hour incubation (AID 488752); further: on the % scale 0 is the no-effect control and ±100 the full control effect; nearly all actives have a fitted effect of over 65% in size
Outline: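 Luciferase-expressing P. falciparum in RBCs, 2% Hct, 0.1% parasitemia final; RPMI 1640 + 0.5% Albumax; 48 h, 37 C, 5% CO2; luminescence readout, signal drop = growth inhibition.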

[12] = biological target: M-phase phosphoprotein 8 (Homo sapiens) (UniProt Q99549); assay: qHTS Validation Assay for Inhibitors for MPP8 Chromodomain Interactions with Methylated Histone Tails (AID 488949);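 further: AlphaScreen signal from MPP8 chromodomain bound to biotinylated H3K9me3 peptide; top concentration of the series differs between compounds; on the % scale 0 is the no-effect control and ±100 the full control effect; nearly all actives have a fitted effect of over 55% in size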
Outline: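 Disruption of the preformed MPP8–trimethyl-H3K9 peptide complex (both 50 nM, 30 min, RT) is measured after 30 min compound exposure, using AlphaScreen proximity beads; aurintricarboxylic acid titration serves as plate control.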

[13] = biological target: Transient receptor potential cation channel subfamily V member 1 (Homo sapiens) (UniProt Q8NER1); assay: HTS Assay for Compounds that Act as Enhancers of the Vanilloid Receptor 1 (AID 488979); further: 0% is about no effect
Outline: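 Calcium influx kinetics via Fluo-8 (480/520 nm) in TRPV1-expressing cells, 2000/well cultured overnight at 35.5C. Compound-alone read 3 min (agonist phase), followed by EC20 capsaicin challenge for 2 min (enhancer phase).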

[14] = biological target: Thyrotropin receptor (Homo sapiens) (UniProt P16473); assay: qHTS Assay for Antagonists of the Thyroid Stimulating Hormone Receptor (AID 488980); further: series mostly up to about 58 µM; 0% is about no effect
Outline: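 Cells expressing human TSHR (HEK293) are dispensed in HBSS/HEPES containing 70 uM RO 20-1724, compound is added, then TSH at EC80 (4 nM final). Antibody in lysis buffer follows, 30 minutes at room temperature before HTRF detection.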

[15] = biological target: Thyrotropin-releasing hormone receptor (Homo sapiens) (UniProt P34981); assay: qHTS for Small Molecule Agonists and Allosteric Enhancers of Human TRH Receptor: Validation Screen for Agonists (AID 493127;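 active means calcium activation more than 3 SD above the typical response in the agonist read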;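 further: intracellular calcium rise by fluo-8 fluorescence before TRH EC20 addition; 0% is about no effect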); settings: TRH receptor agonist cell assay; at 2 µM; hits give high values
Outline: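 Read-out: intracellular calcium release measured kinetically by FDSS (fluo-8, ex 480/em 530 nm), 1 reading/s after a 10-cycle baseline. TRHR cells, 2000/well, cultured 18 h at 33.5C, dye-loaded at room temp. Compound-evoked positive calcium signal flags agonists.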

[16] = biological target: Galactokinase (Homo sapiens) (UniProt P51570); assay: qHTS Validation Assay for Inhibitors of Human Galactokinase (GALK) (AID 493189); further: 0% is about no effect
Outline: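 Compounds were pin-transferred into ATP buffer, then GALK-galactose mix was added (final 5 nM enzyme, 100 uM galactose, 35 uM ATP). After 1 h at room temperature, remaining ATP was measured luminescently.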

[17] = Validation screen for small molecules that induce DNA re-replication in SW480 colon adenocarcinoma cells (AID 504364); further: 0% is about no effect
Outline: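 Read-out: total Hoechst intensity of nuclei by fluorescence scanning imager; hits raise the fraction of nuclei with elevated DNA content. Cells received compound for 48 hr at 37 C before a 40 min stain.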

[18] = biological target: DNA dC->dU-editing enzyme APOBEC-3G (Homo sapiens) (UniProt Q9HC16); assay: qHTS for inhibitors of Vif-A3G interactions: Validation (AID 588379); further: 0% is about no effect
Outline: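 Yellow fluorescence (Ex 488, Em 500-530) of Vif-coexpressing HeLa A3G-eYFP cells, scanned by Acumen cytometer, reports blocked A3G degradation. Cells plated at 700/well overnight at 37 deg C before compound addition, then a further overnight compound incubation at 37 deg C.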

[19] = biological target: Voltage-gated inwardly rectifying potassium channel KCNH2 (Homo sapiens) (UniProt Q12809); assay: qHTS Assay for Small Molecule Inhibitors of the Human hERG Channel Activity (AID 588834);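 further: U2OS cells transduced with hERG by BacMam; top concentration of the series differs between compounds; on the % scale 0 is the no-effect control and ±100 the full control effect; lower thallium flux fluorescence means stronger hERG block; nearly all actives have a fitted effect of over 50% in size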
Outline: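 Cells were infected with hERG-BacMam virus for 4 hrs at room temperature, grown overnight, then seeded at 2000/well. After dye loading and roughly 10 min compound treatment, thallium influx was triggered and fluorescence recorded.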

[20] = system: Zika virus NS2B-NS3 protease; assay: Primary screen GU AMC qHTS for Zika virus inhibitors (AID 1347154);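 further: 0% = no-inhibitor control and -100% = no-enzyme control; nearly all actives have a fitted effect of over 70% in size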
Outline: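 Fluorogenic AMC-substrate cleavage by noncovalent NS2B-NS3 protease complex (25 nM, pH 8.0 Tris buffer with Tween 20) followed for 15 minutes at room temperature (~20% conversion). Percent inhibition from ex340/em450 signal change, fitted by 4-parameter Hill equation.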

[21] = Primary qHTS for small molecule stabilizers of the endoplasmic reticulum resident proteome: Secreted ER Calcium Modulated Protein (SERCaMP) assay (AID 1508630); further: on the % scale 0 is the no-effect control and ±100 the full control effect
Outline: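 The SH-SY5Y reporter protocol was run at 3 concentrations up to 38.3 uM (primary) or 11 concentrations (follow-up): 16 h compound, 100 nM thapsigargin for 4 h, then extracellular luciferase luminescence.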

Sequence of M-phase phosphoprotein 8 (Homo sapiens) (Q99549 whole entry, looked up): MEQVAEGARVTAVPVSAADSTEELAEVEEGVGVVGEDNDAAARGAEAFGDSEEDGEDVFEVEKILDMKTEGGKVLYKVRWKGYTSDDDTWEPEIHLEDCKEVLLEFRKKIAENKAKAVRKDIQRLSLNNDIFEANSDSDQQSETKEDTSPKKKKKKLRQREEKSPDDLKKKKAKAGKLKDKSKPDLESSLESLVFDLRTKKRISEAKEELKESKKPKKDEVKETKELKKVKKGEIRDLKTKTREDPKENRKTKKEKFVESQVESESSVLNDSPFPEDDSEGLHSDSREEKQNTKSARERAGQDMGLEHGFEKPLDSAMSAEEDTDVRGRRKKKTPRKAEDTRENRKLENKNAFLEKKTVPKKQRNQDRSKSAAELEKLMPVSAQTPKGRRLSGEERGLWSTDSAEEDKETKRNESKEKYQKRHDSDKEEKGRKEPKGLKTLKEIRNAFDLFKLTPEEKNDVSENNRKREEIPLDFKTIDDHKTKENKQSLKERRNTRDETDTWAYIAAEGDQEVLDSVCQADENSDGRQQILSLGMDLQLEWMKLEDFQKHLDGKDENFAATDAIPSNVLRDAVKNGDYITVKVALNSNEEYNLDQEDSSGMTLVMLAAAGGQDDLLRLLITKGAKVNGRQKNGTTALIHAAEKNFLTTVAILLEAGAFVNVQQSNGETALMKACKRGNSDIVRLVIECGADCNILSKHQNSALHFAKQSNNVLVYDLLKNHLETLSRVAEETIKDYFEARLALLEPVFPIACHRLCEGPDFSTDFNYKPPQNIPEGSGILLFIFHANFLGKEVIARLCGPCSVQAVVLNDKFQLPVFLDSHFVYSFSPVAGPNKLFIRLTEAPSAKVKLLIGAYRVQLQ
Sequence of Transient receptor potential cation channel subfamily V member 1 (Homo sapiens) (Q8NER1 whole entry, looked up): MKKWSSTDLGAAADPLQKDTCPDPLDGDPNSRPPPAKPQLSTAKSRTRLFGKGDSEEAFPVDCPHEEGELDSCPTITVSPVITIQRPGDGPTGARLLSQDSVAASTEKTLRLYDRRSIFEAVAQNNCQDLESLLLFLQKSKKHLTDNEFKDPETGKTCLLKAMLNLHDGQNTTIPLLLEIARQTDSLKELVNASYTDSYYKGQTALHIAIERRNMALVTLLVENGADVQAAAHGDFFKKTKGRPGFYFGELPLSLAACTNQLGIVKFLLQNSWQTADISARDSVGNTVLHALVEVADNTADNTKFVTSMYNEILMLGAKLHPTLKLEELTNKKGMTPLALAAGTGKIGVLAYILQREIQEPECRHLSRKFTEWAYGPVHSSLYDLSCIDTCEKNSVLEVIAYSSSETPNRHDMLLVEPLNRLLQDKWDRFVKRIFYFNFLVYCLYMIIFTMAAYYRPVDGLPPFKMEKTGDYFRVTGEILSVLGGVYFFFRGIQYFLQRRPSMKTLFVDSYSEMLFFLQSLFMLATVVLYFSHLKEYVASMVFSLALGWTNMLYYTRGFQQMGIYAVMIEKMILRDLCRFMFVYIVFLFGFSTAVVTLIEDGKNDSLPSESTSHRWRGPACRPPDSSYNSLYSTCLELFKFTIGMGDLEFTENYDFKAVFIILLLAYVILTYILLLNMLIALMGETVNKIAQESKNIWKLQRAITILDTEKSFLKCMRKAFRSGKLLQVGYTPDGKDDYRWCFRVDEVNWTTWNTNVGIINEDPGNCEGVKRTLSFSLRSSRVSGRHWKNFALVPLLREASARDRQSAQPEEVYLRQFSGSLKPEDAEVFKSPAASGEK
Sequence of Thyrotropin-releasing hormone receptor (Homo sapiens) (P34981 whole entry, looked up): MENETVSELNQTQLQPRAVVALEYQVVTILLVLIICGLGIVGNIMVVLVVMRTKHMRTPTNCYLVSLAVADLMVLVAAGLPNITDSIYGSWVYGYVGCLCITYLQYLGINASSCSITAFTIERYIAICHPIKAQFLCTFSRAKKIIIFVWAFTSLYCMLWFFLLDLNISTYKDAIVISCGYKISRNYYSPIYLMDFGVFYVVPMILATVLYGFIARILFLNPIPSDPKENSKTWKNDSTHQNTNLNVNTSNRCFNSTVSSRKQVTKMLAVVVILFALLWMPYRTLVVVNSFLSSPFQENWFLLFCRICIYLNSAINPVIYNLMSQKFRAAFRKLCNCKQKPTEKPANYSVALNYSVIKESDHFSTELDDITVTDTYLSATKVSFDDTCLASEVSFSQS
Sequence of RecQ-like DNA helicase BLM (Homo sapiens) (P54132 whole entry, looked up): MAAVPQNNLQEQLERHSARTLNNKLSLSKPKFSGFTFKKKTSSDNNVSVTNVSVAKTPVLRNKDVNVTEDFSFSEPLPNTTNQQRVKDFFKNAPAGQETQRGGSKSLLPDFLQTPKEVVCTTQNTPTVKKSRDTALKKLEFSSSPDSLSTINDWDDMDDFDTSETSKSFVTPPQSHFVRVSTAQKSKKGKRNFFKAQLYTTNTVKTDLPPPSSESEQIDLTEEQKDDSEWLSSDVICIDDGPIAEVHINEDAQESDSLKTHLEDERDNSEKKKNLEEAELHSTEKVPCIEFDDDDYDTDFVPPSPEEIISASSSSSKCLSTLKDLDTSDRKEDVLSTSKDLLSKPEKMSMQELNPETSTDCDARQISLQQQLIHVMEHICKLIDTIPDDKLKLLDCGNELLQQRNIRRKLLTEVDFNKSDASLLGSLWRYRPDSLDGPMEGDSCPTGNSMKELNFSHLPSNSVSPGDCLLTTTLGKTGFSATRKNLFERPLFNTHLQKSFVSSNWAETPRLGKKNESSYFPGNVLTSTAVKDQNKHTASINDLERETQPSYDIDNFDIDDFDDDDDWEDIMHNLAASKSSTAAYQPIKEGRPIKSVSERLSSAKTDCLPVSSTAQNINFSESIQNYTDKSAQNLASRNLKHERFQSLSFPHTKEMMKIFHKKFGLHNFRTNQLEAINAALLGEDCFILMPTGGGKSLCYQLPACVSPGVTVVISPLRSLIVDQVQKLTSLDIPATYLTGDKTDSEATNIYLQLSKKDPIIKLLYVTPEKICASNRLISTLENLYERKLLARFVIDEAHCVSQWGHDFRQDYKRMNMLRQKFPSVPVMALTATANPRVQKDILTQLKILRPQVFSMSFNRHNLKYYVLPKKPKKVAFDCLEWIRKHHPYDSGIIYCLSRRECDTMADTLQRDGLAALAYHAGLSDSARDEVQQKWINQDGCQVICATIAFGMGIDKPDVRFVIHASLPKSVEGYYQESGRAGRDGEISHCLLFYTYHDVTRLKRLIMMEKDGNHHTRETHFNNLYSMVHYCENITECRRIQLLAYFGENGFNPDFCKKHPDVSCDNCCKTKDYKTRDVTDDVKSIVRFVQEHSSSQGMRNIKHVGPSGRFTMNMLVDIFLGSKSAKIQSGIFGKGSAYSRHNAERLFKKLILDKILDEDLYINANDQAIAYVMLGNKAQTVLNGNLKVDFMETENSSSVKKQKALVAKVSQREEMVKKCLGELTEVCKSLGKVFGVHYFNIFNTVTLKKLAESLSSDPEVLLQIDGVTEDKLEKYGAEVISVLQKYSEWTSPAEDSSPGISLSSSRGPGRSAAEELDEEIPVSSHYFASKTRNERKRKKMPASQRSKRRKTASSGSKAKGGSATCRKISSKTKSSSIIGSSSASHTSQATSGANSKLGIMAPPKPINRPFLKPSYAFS
Sequence of Voltage-gated inwardly rectifying potassium channel KCNH2 (Homo sapiens) (Q12809 whole entry, looked up): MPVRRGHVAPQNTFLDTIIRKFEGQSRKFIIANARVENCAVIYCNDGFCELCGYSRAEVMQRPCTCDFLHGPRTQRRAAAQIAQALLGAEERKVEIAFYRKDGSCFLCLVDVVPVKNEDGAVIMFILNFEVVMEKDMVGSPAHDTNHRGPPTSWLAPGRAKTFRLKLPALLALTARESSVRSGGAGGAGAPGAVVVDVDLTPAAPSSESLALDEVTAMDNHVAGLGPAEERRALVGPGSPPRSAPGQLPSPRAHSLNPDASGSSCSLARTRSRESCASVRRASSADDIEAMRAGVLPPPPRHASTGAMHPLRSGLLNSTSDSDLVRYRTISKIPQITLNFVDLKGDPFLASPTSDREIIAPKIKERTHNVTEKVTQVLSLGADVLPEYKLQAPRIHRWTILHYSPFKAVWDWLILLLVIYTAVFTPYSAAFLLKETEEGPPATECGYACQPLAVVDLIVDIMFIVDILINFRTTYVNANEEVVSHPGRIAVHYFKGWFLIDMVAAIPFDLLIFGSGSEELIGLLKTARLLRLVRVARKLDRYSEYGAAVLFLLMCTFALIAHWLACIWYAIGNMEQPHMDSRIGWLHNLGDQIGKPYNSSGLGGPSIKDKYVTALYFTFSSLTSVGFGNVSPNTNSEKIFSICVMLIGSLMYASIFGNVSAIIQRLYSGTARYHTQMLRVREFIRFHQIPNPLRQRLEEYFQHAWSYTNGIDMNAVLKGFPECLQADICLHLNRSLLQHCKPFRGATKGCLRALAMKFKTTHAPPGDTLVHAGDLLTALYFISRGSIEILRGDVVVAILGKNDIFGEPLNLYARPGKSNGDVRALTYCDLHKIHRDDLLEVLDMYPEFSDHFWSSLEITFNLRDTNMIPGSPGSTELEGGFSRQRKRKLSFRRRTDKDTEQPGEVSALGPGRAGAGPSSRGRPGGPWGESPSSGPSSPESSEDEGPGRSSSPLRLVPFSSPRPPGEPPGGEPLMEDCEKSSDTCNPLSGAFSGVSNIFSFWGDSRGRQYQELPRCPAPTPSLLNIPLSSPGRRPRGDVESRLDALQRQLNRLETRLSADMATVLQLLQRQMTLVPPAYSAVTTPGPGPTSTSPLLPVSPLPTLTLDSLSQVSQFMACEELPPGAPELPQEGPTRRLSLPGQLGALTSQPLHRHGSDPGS
Sequence of Galactokinase (Homo sapiens) (P51570 whole entry, looked up): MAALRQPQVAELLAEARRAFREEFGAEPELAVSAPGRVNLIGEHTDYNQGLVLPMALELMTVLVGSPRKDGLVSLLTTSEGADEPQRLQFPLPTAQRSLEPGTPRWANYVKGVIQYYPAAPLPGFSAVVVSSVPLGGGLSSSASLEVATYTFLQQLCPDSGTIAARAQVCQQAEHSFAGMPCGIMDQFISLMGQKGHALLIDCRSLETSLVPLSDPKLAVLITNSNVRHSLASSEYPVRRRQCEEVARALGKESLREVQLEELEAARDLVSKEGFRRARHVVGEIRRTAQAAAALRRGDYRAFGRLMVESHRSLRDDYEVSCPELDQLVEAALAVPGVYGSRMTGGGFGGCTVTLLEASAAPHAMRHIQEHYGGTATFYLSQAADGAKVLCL

CC(N)=NCc1cccc(CN)c1
inactive: Potency [1] | Potency [2] | Potency [3] | Potency [4] | Potency [5] | Potency [6] | outcome [7] | Potency [8] | Potency [9] | Potency [10] | Potency [11] | Potency [12] | outcome [13] | outcome [14] | activation [15] -0.25% | outcome [16] | outcome [17] | Potency [18] | Potency [19] | Potency [20] | Potency [21]
